Measurements from PubChem BioAssay AID1345085 (National Center for Advancing Translational Sciences (NCATS), 2018).
Records with an inconclusive call do not appear. Values without a mark were called inactive. Activity calls are given as the source filed them. Calls come from the whole dose curve; as a rule, active = well fitted cell-killing curve with a large enough effect; inconclusive = small, poorly fitted or top-dose-only effect, or effect the other way; inactive = no such curve, though single readings can be large or run the other way. *1 amine or outer side, *2 acyl side, *3 side chain or, on linkers, in order; H or OH if unused. Where a SMILES comes first, the peptide text is derived from it. Bridges are numbered along the chain shown (N, C = ends). Roman numbers before positions name the chains, in order. [ ]: non-standard residue; d: D form. Actinocin(9to1) = Cc1c2oc3c(C)ccc(C(=O)[*:1])c3nc-2c(C(=O)[*:2])c(N)c1=O; NMeV = CN[C@H](C(=O)O)C(C)C; Sar = CNCC(=O)O

What follows are compounds tested on SW626 (assay: Confirmatory qHTS for gynecologic anti-cancer compounds from libraries of approved drugs and bioactive compounds). Conditions: gynecologic cancer cell panel viability, ATPlite luminescence, 48 h; series mostly up to 57.6 µM.
Text: National Center for Advancing Translational Sciences [NCATS] Assay Overview: Chemotherapeutic drug responses vary from cancer to cancer and from patient to patient. These variations could be caused by a number of factors including patient genomic background, tumor mutations, tumor heterogeneity, and aspects of drug treatment. Chemotherapeutic drug resistance is also a common issue and can lead to ineffective treatment and patient death. Here we have profiled the cell killing effects of thousands of compounds to characterize the responses in three gynecological cancers, identify cancer-selective compounds, and understand the diversity of responses to these compounds from pan-cancer suppressors to single cell line selective compounds. In this assay, we screened a 7,914 compound drug library that included approved drug and bioactive compounds in six ovarian, three cervical, and two placental cancer cell lines using the ATPlite assay for cell viability. ATPlite is a luminescence based assay reliant on the conversion of a luciferase substrate to light in the presence of ATP. As a cytotoxic compound will suppress growth and decrease the number of cells, the concentration of ATP will decrease, and less light signal will be detected in the well. Hits were selected from the primary screen for follow-up confirmation. For the confirmation screens, the ovarian cancer cell lines included CAOV-3, SK-OV-3, SW 626, ES-2, PA-1, and TOV-21G. The cervical cancer cell lines included HeLa, Ca Ski, and C-33 A. The placental cancer cell lines included JEG-3 and JAR. HEK 293T cells were used as the control cell line to determine the selectivity index. The ATPlite assay was used to determine the IC50 values.
Assay Protocol Summary: 1,000 cells in 4 uL of media were dispensed into white, solid bottom 1536-well plates using a Multidrop Combi (Thermo Scientific). The Assay plates were incubated for 16 hours at 37 C with 5% CO2 in assay plates, followed by the addition of 23 nL of DMSO or drug dissolved in DMSO. . Each compound was assayed in 11 concentrations (1:3 dilution) from 57.5 uM to 0.977 nM, using the automated Wako 1536 Pin Tool workstation and incubated at 37 C with 5% CO2 48 hours. 4 uL of ATPlite, the ATP monitoring reagent, was then added to the each well of the assay plates using the Multidrop Combi reagent dispenser followed by incubation for 15 minutes at room temperature. The resulting luminescence was measured using the ViewLux plate reader.
% is set by controls: 0 for no effect and ±100 for the full control effect; potency is the fitted concentration of half-maximal effect.
Note: nearly all actives have a fitted effect of over 55% in size.

| Compound | Potency | activity change, negative = viability loss |
| --- | --- | --- |
| CCN1CCN(Cc2ccc(-c3cc4c(NC(C)c5ccccc5)ncnc4[nH]3)cc2)CC1 (stereo not given) | 27.3 µM (active) | – |
| CC(C)(C)C(=O)OCOP(=O)(COCCn1cnc2c(N)ncnc21)OCOC(=O)C(C)(C)C | 17.2 µM (active) | – |
| Cc1c2oc3c(C)ccc(C(=O)N[C@@H]4C(=O)N[C@H](C(C)C)C(=O)N5CCC[C@H]5C(=O)N(C)CC(=O)N(C)[C@@H](C(C)C)C(=O)O[C@@H]4C)c3nc-2c(C(=O)N[C@@H]2C(=O)N[C@H](C(C)C)C(=O)N3CCC[C@H]3C(=O)N(C)CC(=O)N(C)[C@@H](C(C)C)C(=O)O[C@@H]2C)c(N)c1=O (I: T[dV]P[Sar][NMeV] / II: T[dV]P[Sar][NMeV]; ester I:1-I:C, II:1-II:C; linker I:N-II:N via Actinocin(9to1)) | 0.0863 µM (active) | – |
| CCN(CC)CCCC(C)Nc1c2ccc(Cl)cc2nc2ccc(OC)cc12 (stereo not given) | 27.3 µM (active) | – |
| CCCCc1oc2ccccc2c1C(=O)c1cc(I)c(OCCN(CC)CC)c(I)c1 | 79.4 µM (active) | – |
| Nc1nccc(Oc2ccc(NC(=O)c3c[nH]cc(-c4ccc(F)cc4)c3=O)cc2F)c1Cl | inactive | – |
| Cc1ccc(C(=O)Nc2ccc(CN3CCN(C)CC3)c(C(F)(F)F)c2)cc1C#Cc1cnc2cccnn12 | 21.7 µM (active) | – |
| c1cc(N[C@@H]2CCNC2)nc(-c2cnc3ccc(-c4cn[nH]c4)cn23)c1 | inactive | – |
| CN(C)c1ccc2nc3ccc(=[N+](C)C)cc-3sc2c1 | 8.63 µM (active) | – |
| COc1cc2ncnc(Nc3ccc(F)c(Cl)c3)c2cc1OCCCN1CCOCC1 | inactive | – |
| CC[C@@]1(O)C(=O)OCc2c1cc1n(c2=O)Cc2c-1nc1ccccc1c2/C=N/OC(C)(C)C | 0.217 µM (active) | – |
| O=C(c1ccc(/C=C/c2n[nH]c3ccccc23)cc1)N1CCNCC1 | 15.3 µM (active) | – |
| COc1cc(N2CCC(N(C)C)CC2)ccc1Nc1ncc(Cl)c(Nc2ccccc2P(C)(C)=O)n1 | 3.85 µM (active) | – |
| Cc1ccc(C(=O)Nc2ccc(CN3CCN(C)CC3)c(C(F)(F)F)c2)cc1C#Cc1cnc2[nH]ncc2c1 | 1.72 µM (active) | – |
| COc1cccc2c1C(=O)c1c(O)c3c(c(O)c1C2=O)C[C@@](O)(C(=O)CO)C[C@@H]3O[C@H]1C[C@H](N)[C@H](O[C@@H]2CCCCO2)[C@H](C)O1 | 7.69 µM (active) | – |
| O=C(Nc1cn[nH]c1-c1nc2ccc(CN3CCOCC3)cc2[nH]1)NC1CC1 | inactive | – |
| Cc1ccc(C(N)=O)cc1Nc1nccc(-c2cn(C(C)C)c3cnccc23)n1 | inactive | – |
| CC(C)c1nn(-c2c(Cl)cccc2Cl)c2nc(Cc3ccc(OCCO)cc3)[nH]c(=O)c12 | inactive | – |
| Nc1ccc(-c2ccc3ncc4ccc(=O)n(-c5cccc(C(F)(F)F)c5)c4c3c2)cn1 | 6.11 µM (active) | – |
| CCOC(=O)C1=C(C)NC2=C(C(=O)CC(C)(C)C2)C1c1ccc(-c2ccccc2)cc1 (stereo not given) | inactive | – |

| Compound | Potency | activity change, negative = viability loss |
| --- | --- | --- |
| CCN(CC)CCOc1ccc(/C(=C(\Cl)c2ccccc2)c2ccccc2)cc1 | 89.1 µM (active) | – |
| CCC1C(=O)N(C)c2cnc(Nc3ccc(C(=O)NC4CCC(N5CCN(CC6CC6)CC5)CC4)cc3OC)nc2N1C(C)C (stereo not given) | 7.69 µM (active) | – |
| C[C@@H](Oc1cc(-c2cnn(C3CCNCC3)c2)cnc1N)c1c(Cl)ccc(F)c1Cl | 21.7 µM (active) | – |
| CNc1nc(Nc2ccc(C(=O)N3CCOCC3)cc2OC)ncc1Cl | inactive | – |
| O=c1c2ccccc2nc2n1CCc1c-2[nH]c2ccccc12 | inactive | – |
| Cc1nc2ccc(CN(C)c3ccc(C(=O)NC(CCC(=O)O)C(=O)O)s3)cc2c(=O)[nH]1 (stereo not given) | inactive | – |
| COC(C(=O)N1Cc2[nH]nc(NC(=O)c3ccc(N4CCN(C)CC4)cc3)c2C1)c1ccccc1 (stereo not given) | inactive | – |
| c1nc2nc(Nc3ccc(N4CCOCC4)cc3)nc(NC3CCCCC3)c2[nH]1 | inactive | – |
| CC(=O)O[C@H]1C(=O)[C@@]2(C)[C@H]([C@H](OC(=O)c3ccccc3)[C@]3(O)C[C@H](OC(=O)[C@H](O)[C@@H](NC(=O)c4ccccc4)c4ccccc4)C(C)=C1C3(C)C)[C@]1(OC(C)=O)CO[C@@H]1C[C@@H]2O | – | -9.14% [at 10.7 µM] |
| O=C(O)c1ccc(Nc2ncc3c(n2)-c2ccc(Cl)cc2C(c2c(F)cccc2F)=NC3)cc1 | inactive | – |
| Cc1cc(Nc2nc(N[C@@H](C)c3ccc(F)cc3)c(C#N)cc2F)n[nH]1 | 5.44 µM (active) | – |
| COCCOc1nc(-c2ccc(Cl)c(Cl)c2)n(-c2ccc(NC(=O)CCl)cc2)n1 | 6.11 µM (active) | – |
| NC(=O)Nc1cc(-c2cccc(F)c2)sc1C(=O)NC1CCCNC1 (stereo not given) | 0.306 µM (active) | – |
| COC(=O)c1ccc2c(C(=Nc3ccc(N(C)C(=O)CN4CCN(C)CC4)cc3)c3ccccc3)c(O)[nH]c2c1 | 24.3 µM (active) | – |
| Cc1c(C)n(Cc2ccc(-c3ccccc3C(=O)O)cc2)c2ccc(C(=O)N[C@@H](C)c3ccc([N+](=O)[O-])cc3)cc12 | inactive | – |
| CCCCc1nc2cc(/C=C/C(=O)NO)ccc2n1CCN(CC)CC | 0.769 µM (active) | – |
| O=C1NC(=O)C(c2cnc3ccccn23)=C1c1cn2c3c(cccc13)CN(C(=O)N1CCOCC1)CC2 | inactive | – |
| Oc1cn2c(n1)Nc1ccc(Cl)c(Cl)c1C2 | inactive | – |
| Cc1ccc(C(=O)Nc2ccc(Oc3cc4cnn(C)c4cc3-c3cn[nH]c3)c(F)c2)c(=O)n1-c1ccc(F)cc1 | 4.32 µM (active) | – |
| CC1(C)[C@@H](O)CC[C@]2(C)[C@H]3C(=O)C=C4[C@@H]5C[C@@](C)(C(=O)O)CC[C@]5(C)CC[C@@]4(C)[C@]3(C)CC[C@@H]12 | inactive | – |
